Measured values as given in the supplement of paper PMC6089552.
Among all 3,200 compounds or so, about 300 (9.4%) showed activity. The entries come from a sample that favours actives as a whole.

System: A673/TR/shEF
Test: cell viability (LOESS-normalised, relative to median of negative controls) (log2 ratio); higher = more viable cells (less compound effect), active = hit call of the paper (over 3 MAD below the median)
Conditions: treatment time: 72 h
Summary of the method: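 A673/TR/shEF Ewing sarcoma cells (1,500 per well, 384-well plates) were grown with or without doxycycline to induce EWS-FLI1 shRNA knockdown, starting 24 h before compounds. Library compounds at two or more concentrations, with DMSO controls, were added for three days. Cell viability was read by CellTiter-Glo luminescence on an Envision reader, then LOESS-corrected per plate, divided by the median of negative controls and log2-transformed. Hits were wells at least three median absolute deviations from the median of all screened wells.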

[1] = 0.25 µM, library screen: screen1, EWS-FLI1 expression: high (no doxycycline)
[2] = 0.25 µM, library screen: screen1, EWS-FLI1 expression: low (doxycycline-induced shRNA knockdown)
[3] = 2.5 µM, library screen: screen1, EWS-FLI1 expression: high (no doxycycline)
[4] = 2.5 µM, library screen: screen1, EWS-FLI1 expression: low (doxycycline-induced shRNA knockdown)
[5] = 0.103 µM, library screen: screen3, EWS-FLI1 expression: high (no doxycycline)
[6] = 0.103 µM, library screen: screen3, EWS-FLI1 expression: low (doxycycline-induced shRNA knockdown)
[7] = 0.25 µM, library screen: screen2, EWS-FLI1 expression: high (no doxycycline)
[8] = 0.25 µM, library screen: screen2, EWS-FLI1 expression: low (doxycycline-induced shRNA knockdown)
[9] = 0.308 µM, library screen: screen3, EWS-FLI1 expression: high (no doxycycline)
[10] = 0.308 µM, library screen: screen3, EWS-FLI1 expression: low (doxycycline-induced shRNA knockdown)
[11] = 0.926 µM, library screen: screen3, EWS-FLI1 expression: high (no doxycycline)
[12] = 0.926 µM, library screen: screen3, EWS-FLI1 expression: low (doxycycline-induced shRNA knockdown)
[13] = 2.5 µM, library screen: screen2, EWS-FLI1 expression: high (no doxycycline)
[14] = 2.5 µM, library screen: screen2, EWS-FLI1 expression: low (doxycycline-induced shRNA knockdown)
[15] = 2.8 µM, library screen: screen3, EWS-FLI1 expression: high (no doxycycline)
[16] = 2.8 µM, library screen: screen3, EWS-FLI1 expression: low (doxycycline-induced shRNA knockdown)
[17] = 8.3 µM, library screen: screen3, EWS-FLI1 expression: high (no doxycycline)
[18] = 8.3 µM, library screen: screen3, EWS-FLI1 expression: low (doxycycline-induced shRNA knockdown)
[19] = 25 µM, library screen: screen3, EWS-FLI1 expression: high (no doxycycline)
[20] = 25 µM, library screen: screen3, EWS-FLI1 expression: low (doxycycline-induced shRNA knockdown)
[21] = 0.025 µM, library screen: screen1, EWS-FLI1 expression: high (no doxycycline)
[22] = 0.025 µM, library screen: screen1, EWS-FLI1 expression: low (doxycycline-induced shRNA knockdown)
[23] = 25 µM, library screen: screen1, EWS-FLI1 expression: high (no doxycycline)
[24] = 25 µM, library screen: screen1, EWS-FLI1 expression: low (doxycycline-induced shRNA knockdown)

Measured: cell viability (log2)

C=CC(C)(C)c1c2c(c(O)c3c(=O)c4ccc(O)c(O)c4oc13)C=CC(C)(C)O2
inactive: [1] -0.0194 | [2] 0.182 | [3] -0.0746 | [4] 0.15

CC1C(=O)CC2CC1C2(C)C (stereo unspecified)
inactive: [2] 0.0655 | [3] 0.091 | [4] 0.103
active: [1] -0.106

NC(=O)c1ccccc1NC(=O)c1cc2ccccc2o1
inactive: [1] 0.112 | [2] 0.167 | [3] 0.0735 | [4] 0.103

O=C(O)CCCCCCCCCCCCC1C=CCC1 (stereo unspecified)
inactive: [1] 0.109 | [2] -0.0641 | [3] 0.133 | [4] 0.00345

CCC(C)[C@H]1O[C@]2(CC[C@@H]1C)CC1C[C@@H](C/C=C(\C)[C@@H](O[C@H]3C[C@H](OC)[C@@H](OC4C[C@H](OC)[C@@H](O)[C@H](C)O4)[C@H](C)O3)[C@@H](C)/C=C/C=C3\CO[C@@H]4[C@H](O)C(C)=C[C@@H](C(=O)O1)[C@]34O)O2.CO[C@H]1CC(O[C@H]2[C@H](C)O[C@@H](O[C@@H]3/C(C)=C/C[C@@H]4CC(C[C@]5(CC[C@H](C)[C@@H](C(C)C)O5)O4)OC(=O)[C@@H]4C=C(C)[C@@H](O)[C@H]5OC/C(=C\C=C\[C@@H]3C)[C@]54O)C[C@@H]2OC)O[C@@H](C)[C@@H]1O (stereo partly specified)
inactive: [5] 0.062 | [6] 0.111 | [7] 0.0727 | [8] 0.0714 | [9] -0.0408 | [10] 0.0112 | [11] -0.0851 | [12] -0.0397 | [14] -0.0072
active: [13] -0.104 | [15] -0.279 | [16] -0.285 | [17] -0.239 | [18] -0.115 | [19] -3.03 | [20] -1.99

CO[C@H]1C[C@H](O[C@@H]2/C(C)=C/C[C@@H]3C[C@@H](C[C@]4(CC[C@H](C)[C@@H](C5CCCCC5)O4)O3)OC(=O)[C@@H]3C=C(C)/C(=N/O)[C@H]4OC/C(=C\C=C\[C@@H]2C)[C@]43O)O[C@@H](C)[C@@H]1O
inactive: [1] 0.0971 | [2] 0.0732 | [3] 0.0965 | [4] 0.0106

Cc1cc(=O)c2c(O)c3c(cc2o1)OC(C)(C)CC3
inactive: [1] -0.0169 | [2] 0.014 | [3] 0.0268 | [4] 0.147

CCC[C@H]1CC2=C(C[C@@H](CC)CC3=C1C(=O)OC3=O)C(=O)OC2=O
inactive: [1] 0.0818 | [2] 0.0576 | [3] 0.117 | [4] 0.0649

Cc1sc2c(=O)n3c(nc2c1C(=O)NCCc1ccccc1)CCCCC3
inactive: [1] 0.129 | [2] 0.0568 | [3] 0.167 | [4] 0.136

CC(C)CCC[C@@H](C)C1CC[C@H]2[C@@H]3CCC4=CC(=O)C=C[C@]4(C)[C@H]3CC[C@]12C (stereo partly specified)
inactive: [1] 0.107 | [2] 0.0599 | [3] 0.105 | [4] 0.0638

c1ccc([C@@H]2CCC[C@@H]2NC2=NCCCCCCCCCCC2)cc1
inactive: [7] 0.117 | [8] 0.0677 | [13] 0.18 | [14] 0.156

CC1(C)C[C@@]23C(=O)CC[C@@H](O)C2(C)CC[C@H]13 (stereo partly specified)
inactive: [1] 0.0615 | [2] -0.0504 | [3] 0.0572 | [4] 0.0807

COc1c(O)cc(C2Oc3c(c(O)cc(O)c3[C@H]3c4c(O)cc(O)cc4O[C@H](c4ccc(O)cc4)[C@@H]3O)C[C@H]2O)cc1O (stereo partly specified)
inactive: [5] -0.000188 | [6] 0.0292 | [9] -0.0295 | [10] -0.00938 | [11] 0.0249 | [12] 0.0493 | [15] -0.0107 | [16] 0.0655 | [17] 0.0329 | [18] 0.11 | [19] 0.0402 | [20] 0.209

CN1CC[C@H](c2c(O)cc(O)c3c(=O)cc(-c4ccccc4Cl)oc23)[C@H](O)C1
active: [5] -0.182 | [9] -0.451 | [10] -0.231 | [11] -1.4 | [12] -1.66 | [15] -3.54 | [16] -2.88 | [17] -4.29 | [18] -4.28 | [19] -4.33 | [20] -4.3
inactive: [6] -0.0654

CC(=O)OC1CC[C@@]2(C)C(CC[C@]3(C)C2CCC2C4CC(C)(C)CCC4(C(=O)O)CC[C@]23C)C1(C)C (stereo partly specified)
inactive: [1] 0.0992 | [2] 0.055 | [3] 0.145 | [4] 0.119

CC(=O)Oc1cc(OC(C)=O)c2c(c1)OC(c1ccc(OC(C)=O)c(OC(C)=O)c1)C(OC(C)=O)C2 (stereo unspecified)
inactive: [1] 0.1 | [2] 0.0336 | [3] 0.18 | [4] 0.104

CC(C)(O)[C@@H]1Cc2cc3ccc(=O)oc3cc2O1
inactive: [1] 0.0301 | [2] -0.0352 | [3] 0.107 | [4] 0.0444

COc1ccccc1-c1cc(=O)c2cccc(OC)c2o1
inactive: [1] 0.00414 | [2] -0.0253 | [3] 0.211 | [4] 0.0664

COc1cccc(-c2cc(=O)c3ccccc3o2)c1N
inactive: [21] 0.268 | [22] -0.0228 | [2] -0.0268 | [7] 0.18 | [8] 0.11 | [4] 0.0789 | [13] 0.195 | [14] 0.139 | [23] -0.0514 | [24] 0.0727
active: [3] -0.37
0.278: [1]

COc1ccccc1-c1cc(=O)c2c(OC)cccc2o1
inactive: [1] 0.121 | [2] -0.0186 | [3] 0.129 | [4] 0.0665

Cc1cc(OC(=O)c2c(C)cc(OC(=O)c3c(C)cc(O)cc3O)cc2O)cc(O)c1C(=O)O
inactive: [1] 0.154 | [2] 0.153 | [3] 0.0106 | [4] 0.113

CC[n+]1c(-c2ccccc2)c2cc(N)ccc2c2ccc(N)cc21
inactive: [1] 0.0617 | [2] 0.0391 | [4] -0.0126
active: [3] -1.89

NCCNC(=O)Cc1ccc(NC(=O)Cc2ccc(Nc3ncnc4c3ncn4C3OC(CO)C(O)C3O)cc2)cc1 (stereo unspecified)
inactive: [7] 0.211 | [8] 0.142 | [13] 0.0909 | [14] 0.0423

O=C1/C(=C\c2ccccc2F)SC(=S)N1CN1CCOCC1
inactive: [1] 0.128 | [2] 0.0809 | [3] 0.107 | [4] -0.00103

CCCCCCCC/C=C\CCCCCCCC(=O)O
inactive: [7] 0.0706 | [8] 0.117 | [13] 0.0994 | [14] 0.08

CC(=O)NCCCCCC(=O)O
inactive: [1] 0.0566 | [2] 0.106 | [3] 0.0136 | [4] 0.0704

O=C(O)CCCCCCCC(=O)O
inactive: [1] 0.000753 | [2] 0.0938 | [8] 0.0952 | [3] 0.149 | [4] 0.152 | [13] 0.0755 | [14] 0.0904
active: [7] -0.13

NCCCCC(=O)O
inactive: [1] 0.172 | [2] 0.0951 | [8] 0.128 | [3] 0.237 | [4] 0.0298 | [13] 0.0908 | [14] 0.116
active: [7] -0.118

NCCCCCC(=O)O
inactive: [5] 0.214 | [6] 0.078 | [1] 0.0812 | [2] 0.00994 | [7] -0.00366 | [8] 0.09 | [9] 0.0847 | [10] 0.0858 | [11] 0.107 | [12] 0.0768 | [3] 0.144 | [4] 0.111 | [13] 0.0922 | [14] 0.111 | [15] 0.141 | [16] 0.0677 | [17] 0.085 | [18] 0.128 | [19] 0.0538 | [20] 0.145

NCCCC(=O)O
inactive: [1] 0.0628 | [2] 0.0888 | [7] 0.148 | [8] 0.12 | [3] 0.21 | [4] 0.0413 | [13] 0.0279 | [14] 0.142

COC(=O)[C@@H]1OC(=O)C2OC23[C@@]1(C)CCC1[C@]2(C)C(C[C@@H](O)[C@]13C)C(C)(C)[C@H](OC(C)=O)C[C@@H]2OC(C)=O (stereo partly specified)
inactive: [1] 0.0653 | [2] 0.123 | [3] 0.0967 | [4] 0.0969

COCCN1C(=O)C(=Cc2c(Cl)cccc2Cl)SC1=S
inactive: [1] 0.153 | [2] 0.208 | [3] 0.122 | [4] 0.19

COc1c(C=O)c(O)cc2c1C(=O)c1ccccc1C2=O
inactive: [21] 0.0865 | [22] 0.0031 | [1] 0.118 | [2] -0.13 | [3] 0.0699 | [4] -0.209 | [23] 0.0121 | [24] -0.781

COc1cc(C)c2c(=O)c3c(O)cc(O)cc3oc2c1
inactive: [1] -0.0797 | [2] 0.0363 | [3] 0.0175 | [4] 0.108

CC(C)c1c(O)ccc2c1CCC1[C@@](C)(C=O)CCC[C@]21C (stereo partly specified)
inactive: [1] 0.0641 | [2] 0.0754 | [3] 0.163 | [4] 0.289

CC1=C(C(=O)Nc2ccccc2Cl)C(c2ccc(O)cc2)NC(=S)N1 (stereo unspecified)
inactive: [1] 0.145 | [2] -0.0151 | [3] 0.191 | [4] -0.0985

CCN(CC)c1ccc(C2C(C(=O)OC)=C(C)NC(C)=C2C(=O)OC)cc1
inactive: [1] 0.121 | [2] 0.087 | [3] 0.202 | [4] 0.078
